# Bioassay records (PubChem)
# p53 reactivator = qHTS assay for re-activators of p53 using a Luc reporter; H1299 p53-A138V BP100-luciferase reporter, luminescence, 24 h; Potency, µM (top dose mostly 92.2 µM), for inactives: top-dose activity change, positive = activation, usual class: activators; 0.063% of 320,000 active; AID 504706, 2011; note: potency is the fitted concentration of half-maximal effect; % of control where 0% means no effect; nearly all actives have a fitted effect of over 45% in size
#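 p53-null H1299 cells stably carrying temperature-sensitive p53-A138V and a BP100-luciferase reporter were pinned with compounds (4-point, 1:5 series) and held 24 hrs at 37 deg C. Luminescence was read 10 min after detection reagent.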
# RORg inh = qHTS for inhibitors of ROR gamma transcriptional activity | Nuclear receptor ROR-gamma (Mus musculus), P51450 | Drosophila S2 Gal4-RORgamma UAS-luciferase reporter, 20 h | Potency, µM (titrated, usually from 53.6 µM), inactives show at the top dose activity change, negative = inhibition, actives largely listed as inhibitors | 5.4% of 310,000 active | AID 2551, 2010; note: potency is the fitted concentration of half-maximal effect; % is set by controls: 0 for no effect and ±100 for the full control effect; nearly all actives have a fitted effect of over 60% in size
# Target sequence (P51450 whole entry, looked up, the tested form may be a part): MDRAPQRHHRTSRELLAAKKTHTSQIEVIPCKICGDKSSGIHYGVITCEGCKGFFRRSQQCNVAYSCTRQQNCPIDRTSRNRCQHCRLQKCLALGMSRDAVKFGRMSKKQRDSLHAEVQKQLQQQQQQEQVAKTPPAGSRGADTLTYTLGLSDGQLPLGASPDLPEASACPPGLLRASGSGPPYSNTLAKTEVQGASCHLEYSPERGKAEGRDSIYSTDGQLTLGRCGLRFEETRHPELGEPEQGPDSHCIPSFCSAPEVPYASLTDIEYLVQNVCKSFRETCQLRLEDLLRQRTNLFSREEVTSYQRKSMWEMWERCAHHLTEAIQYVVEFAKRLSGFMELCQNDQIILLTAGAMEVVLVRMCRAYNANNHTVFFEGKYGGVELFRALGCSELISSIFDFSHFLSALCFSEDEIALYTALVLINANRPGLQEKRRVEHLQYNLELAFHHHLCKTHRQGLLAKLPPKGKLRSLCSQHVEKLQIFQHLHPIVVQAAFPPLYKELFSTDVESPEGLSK
#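 ROR gamma transcriptional activity was tracked as Gal4-UAS luciferase output in stably transfected Drosophila Schneider cells, with compound added 1 hr before 700 uM copper sulfate induction and a 20 hr ambient-temperature incubation.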
# Gal4-VP16 FLuc = VP16 counterscreen qHTS for inhibitors of ROR gamma transcriptional activity; Drosophila S2 Gal4-VP16 UAS-luciferase, luminescence, 20 h; Potency, µM (series often up to 53.6 µM), for inactives: at the top dose activity, negative = inhibition, hits mostly inhibitors; 3.5% of 310,000 active;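 note: Gal4-VP16 expression switched on by copper sulfate through the metallothionein promoter; potency is the fitted concentration of half-maximal effect; % is set by controls: 0 for no effect and ±100 for the full control effect; nearly all actives have a fitted effect of over 50% in size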
# CtBP-E1A inh = qHTS Assay for Inhibitors of the CtBP/E1A Interaction; CtBP / adenovirus E1A interaction (AlphaScreen); AlphaScreen GST-E1A/His-CtBP binding, 1536-well; active compounds read low; activity change, % (no concentration beside the values); 0.49% of 340,000 active; in the data active = activity change below about -65%; inconclusive = mostly about -30% to -63%; note: % is set by controls: 0 for no effect and ±100 for the full control effect
#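 Homogeneous bead-based format: GST-tagged E1A captured on glutathione donor beads, His-tagged CtBP on nickel acceptor beads; compounds precede bead addition by 2 h at 37 °C.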
# Six1-Eya2 inh = qHTS Assay for Inhibitors of the Six1/Eya2 Interaction; 0.56% of 360,000 active; activity change, % (no concentration beside the values); AlphaScreen GST-Six1/His-Eya2 binding, biochemical; active compounds read low; in the data active = activity change below about -65%; inconclusive = mostly about -30% to -63%; note: % is set by controls: 0 for no effect and ±100 for the full control effect
#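 Compounds are tested against tagged Six1 and Eya2 proteins bridged by glutathione donor and nickel acceptor beads; after a one-hour incubation at 37 °C without light, AlphaScreen emission is recorded.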
# * marks the source's active call; other numbers are inactive results; ? = inconclusive; . = no result shown; [ ] = remark or other dose. Compounds with a hit are over-represented: about 5.4% of the library has one in this group of screens. Unless noted, calls come from the whole dose curve; as a rule, active = well fitted curve in the direction sought with a large enough effect; inconclusive = small, poorly fitted or top-dose-only effect, or another doubt; inactive = no such curve, though single readings can be large; an effect the other way counts as inactive or inconclusive.
SMILES,p53 reactivator,RORg inh,Gal4-VP16 FLuc,CtBP-E1A inh,Six1-Eya2 inh
COCCCNC(=S)N/N=C/c1ccc(N(C)C)cc1Cl,9.8%,2.24µM*,12.6µM*,-2.7,-8.7
CN(C)CCCNc1nc(-c2ccc(Cl)cc2)nc2ccccc12,.,-28.0%,-2.6%,.,-2.5
Cc1ccc(C)c(N=Nc2nc3ccccc3n2C)c1,14.6%,3.16µM*,8.91µM*,11.0,?
CCc1nc2ccc(C(=O)N3CCN(C(C)=O)CC3)cn2c1N(CC)C(=O)NCCc1ccccc1,.,.,.,0.0,12.6
CCOC(=O)C1=C(C)Nc2nc3ccccc3n2C1c1ccc(O)cc1 (configuration not stated),-0.8%,-5.4%,-10.9%,7.6,6.7
O=C(Nc1cccc2ccccc12)c1ccc([N+](=O)[O-])o1,-8.7%,?,12.6µM*,.,-2.1
NC(=S)n1[nH]c(-c2ccc([N+](=O)[O-])cc2)c(N=Nc2ccc(Cl)cc2)c1=O,0.1%,0.398µM*,?,-2.6,-14.0
C=CCc1ccc(OCCOc2ccc(/C=N/n3cnnc3)cc2OCC)c(OC)c1,2.6%,15.8µM*,?,-2.5,-9.1
CC(C)c1ccc(C(O)c2nc3ccccc3n2C)cc1 (configuration not stated),-1.1%,-15.4%,-16.1%,.,-5.2
CCCCCCCCc1nc(=S)[nH][nH]1,-1.2%,10µM*,?,7.5,-1.4
CCOC(=O)C/C(C)=N/NC(=O)C1CC1(c1ccccc1)c1ccccc1 (configuration not stated),0.6%,10µM*,?,11.3,-4.2
O=C(Nc1ccccc1C(=O)N/N=C/c1ccc(F)cc1)c1ccccc1Br,2.6%,10µM*,?,-6.3,-3.4
CC(=O)C1=C(c2ccccc2)NC(=O)NC1c1ccc(O)c(Cl)c1 (configuration not stated),6.5%,3.0%,-0.9%,-8.1,3.0
c1ccc(C(Cc2nc(-c3ccncc3)no2)c2ccccc2)cc1,3.6%,?,10µM*,7.0,13.9
COc1ccc(N2CCc3c(C)nc4c(OC)cccc4c32)cc1,27.7%,20µM*,-6.7%,5.1,3.1
Cc1cc(-c2n[nH]c(=S)n2Cc2ccco2)nn1C,-2.4%,?,-26.3%,-4.1,2.8
Cc1cc(C)c(S(=O)(=O)N(CC(=O)O)CC(=O)O)c(C)c1,-5.9%,-9.0%,-0.9%,6.7,2.2
CC1CCC/C(=N/Nc2nc3ccccc3s2)C1 (configuration not stated),-2.6%,6.31µM*,?,1.4,-8.7
O=C(O)c1ncn(Cc2ccccc2)c1C(=O)O,-4.3%,-0.6%,0.4%,?,-69.1*
O=C(CN(C(=O)c1csnn1)c1cccc2ccccc12)NC1CCCC1,0.0%,20.2%,3.9%,0.5,8.2
COc1ccc(-n2nc3cc(C)c(NC(=S)NC(=O)c4ccccc4C)cc3n2)cc1,?,3.16µM*,?,3.3,3.1
Nc1nc(SCC(=O)Nc2ncc(Cl)cc2Cl)n[nH]1,-1.5%,.,.,6.1,-10.8
COc1ccc(OCc2cc(C(=O)NC3CCOC(C)(C)C3)no2)c2ccccc12 (configuration not stated),?,-1.9%,-0.2%,.,.
COC(=O)[C@]12CCCCC=C1N(Cc1ccc3c(c1)OCO3)C(=O)[C@H](CC(=O)NCc1ccc(C)o1)C2,.,.,.,1.0,-13.5
Cc1nc(N/N=C/c2cccc(F)c2)cc(N2CCOCC2)n1,.,33.2%,-14.7%,-11.4,-10.5
SMILES,p53 reactivator,RORg inh,Gal4-VP16 FLuc,CtBP-E1A inh,Six1-Eya2 inh
COc1ccc(C2=Nn3c(nnc3-c3ccco3)SC2)cc1,-3.7%,24.5%,-4.7%,-80.1*,-65.7*
O=C(NNc1nc(-c2ccccc2)cs1)c1ccco1,11.1%,3.55µM*,5.01µM*,0.6,-4.4
COc1ccc(Cl)cc1-c1noc([C@@H]2O[C@H](CO)[C@@H](O)[C@H]2O)n1,.,.,.,4.9,3.1
Cc1nn(-c2ccccc2)c2sc(C(=O)NNC(=O)COc3ccccc3)cc12,?,7.08µM*,10µM*,?,?
C#CCOCCOCCOCCNc1nc(N2CCOCC2)nc(N2CCN(C(=O)Cn3cc(CCCCN)nn3)CC2)n1,.,.,.,6.8,4.2
Cn1c(NC(=S)Nc2ccccc2)nc2ccccc21,?,0.501µM*,1µM*,-4.4,-6.2
COc1cccc(NC(=S)Nc2ccc(Br)cc2Cl)c1,4.1%,-1.8%,0.0%,-9.9,-5.4
CN(C)c1ncc2nc(-c3cccs3)c(=O)n(C)c2n1,.,6.5%,-1.9%,.,.
O=[N+]([O-])c1ccc(Cl)c(/C=N/n2c(C3CCCCC3)n[nH]c2=S)c1,26.8%,-34.5%,-5.4%,0.0,8.9
O=c1cc(-c2ccccc2)oc2cc(O)c(O)c(O)c12,27.3%,28.2µM*,?,-7.9,-4.8
CC(=O)c1cccc(NC(=S)NC(=O)c2cccc(Cl)c2)c1,?,2.82µM*,10µM*,-7.9,-7.6
CCCn1nc(C(=O)NNC(=O)CSC(C)C(=O)Nc2cc(C)on2)c2ccccc2c1=O (configuration not stated),2.7%,-16.7%,-5.5%,2.3,2.9
